“And” between values parts separate entries of the source, which are not always exact repeats. Identical values can stand only once. Records with an inconclusive call do not appear. Where a call stands in place of a potency, no number is given. More than one record can exist for a structure, and the calls need not agree. The source made the active and inactive calls. Unless noted, calls follow the shape of the dose curve; as a rule, active = well fitted curve in the direction sought with a large enough effect in the repeat runs; inconclusive = weak or mixed curves; inactive = no such curve, though single readings can be large; an effect the other way counts as inactive or inconclusive.
Assays:
[1] = qHTS assay to identify aromatase inhibitors - cell viability counter screen (AID 743084);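 also: cells stimulated with testosterone during compound exposure; nearly all actives have a fitted effect of over 55% in size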; also: potency is read from the fitted curve at half-maximal effect
[2] = molecular target: Aryl hydrocarbon receptor (Homo sapiens) (UniProt P35869); experiment: qHTS assay to identify small molecule that activate the aryl hydrocarbon receptor (AhR) signaling pathway (AID 743085); also: nearly all actives have a fitted effect of over 15% in size; also: potency is read from the fitted curve at half-maximal effect;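 as to activation: HG2L7.5c1 human HepG2 liver cells with stably integrated DRE-driven firefly reporter; series mostly up to about 70 µM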
Chain of Aryl hydrocarbon receptor (Homo sapiens) (P35869 whole entry, looked up): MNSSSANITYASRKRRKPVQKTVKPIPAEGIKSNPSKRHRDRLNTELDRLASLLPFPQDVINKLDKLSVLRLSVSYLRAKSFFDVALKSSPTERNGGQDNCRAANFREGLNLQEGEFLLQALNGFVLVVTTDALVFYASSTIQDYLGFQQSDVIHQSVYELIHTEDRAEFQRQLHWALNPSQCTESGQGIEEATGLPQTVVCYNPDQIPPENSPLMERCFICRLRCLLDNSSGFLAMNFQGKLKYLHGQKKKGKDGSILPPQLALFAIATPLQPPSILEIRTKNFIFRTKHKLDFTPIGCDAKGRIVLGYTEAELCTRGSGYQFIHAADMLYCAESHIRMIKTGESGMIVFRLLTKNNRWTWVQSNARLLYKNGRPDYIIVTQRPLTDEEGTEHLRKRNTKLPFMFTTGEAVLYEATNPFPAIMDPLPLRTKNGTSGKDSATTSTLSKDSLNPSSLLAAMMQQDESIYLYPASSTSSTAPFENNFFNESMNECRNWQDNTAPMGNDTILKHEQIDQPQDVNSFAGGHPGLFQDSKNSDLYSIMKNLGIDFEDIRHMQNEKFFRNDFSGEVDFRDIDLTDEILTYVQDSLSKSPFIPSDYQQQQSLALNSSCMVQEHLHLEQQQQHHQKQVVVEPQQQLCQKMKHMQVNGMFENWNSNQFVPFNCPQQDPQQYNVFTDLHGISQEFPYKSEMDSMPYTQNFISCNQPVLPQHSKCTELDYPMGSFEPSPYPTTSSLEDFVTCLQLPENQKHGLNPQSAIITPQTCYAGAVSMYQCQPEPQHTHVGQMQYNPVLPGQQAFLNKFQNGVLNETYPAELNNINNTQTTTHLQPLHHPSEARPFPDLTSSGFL
In short: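 HepG2 cells (HG2L7.5c1) stably carrying a firefly luciferase reporter driven by 20 dioxin responsive elements were exposed to compound for 24 h at 37C after a 5 h settling period; luminescence rise (ONE-Glo) indicated activation.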

[3] = qHTS assay to identify small molecule that activate the aryl hydrocarbon receptor (AhR) signaling pathway - cell viability counter screen (AID 743086);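 also: HepG2 liver cells carrying the AhR DRE luciferase reporter; series mostly up to about 70 µM; nearly all actives have a fitted effect of over 45% in size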
In short: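 HepG2-AhR-luc (HG2L7.5c1) cells, 4000/well, treated 24 h at 37 C with compound; viability measured as CellTiter-Fluor fluorescence after 30 min in the same wells as the luciferase read.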

[4] = molecular target: Peroxisome proliferator-activated receptor gamma (Homo sapiens) (UniProt P37231); experiment: qHTS assay to identify small molecule agonists of the peroxisome proliferator-activated receptor gamma (PPARg) signaling pathway (AID 743094; active = well fitted activation curve with a large enough effect in the signal ratio in the repeat runs, not every such curve was filed as active; the % refers to the signal ratio; also: potency is read from the fitted curve at half-maximal effect)
Chain of Peroxisome proliferator-activated receptor gamma (Homo sapiens) (P37231 whole entry, looked up): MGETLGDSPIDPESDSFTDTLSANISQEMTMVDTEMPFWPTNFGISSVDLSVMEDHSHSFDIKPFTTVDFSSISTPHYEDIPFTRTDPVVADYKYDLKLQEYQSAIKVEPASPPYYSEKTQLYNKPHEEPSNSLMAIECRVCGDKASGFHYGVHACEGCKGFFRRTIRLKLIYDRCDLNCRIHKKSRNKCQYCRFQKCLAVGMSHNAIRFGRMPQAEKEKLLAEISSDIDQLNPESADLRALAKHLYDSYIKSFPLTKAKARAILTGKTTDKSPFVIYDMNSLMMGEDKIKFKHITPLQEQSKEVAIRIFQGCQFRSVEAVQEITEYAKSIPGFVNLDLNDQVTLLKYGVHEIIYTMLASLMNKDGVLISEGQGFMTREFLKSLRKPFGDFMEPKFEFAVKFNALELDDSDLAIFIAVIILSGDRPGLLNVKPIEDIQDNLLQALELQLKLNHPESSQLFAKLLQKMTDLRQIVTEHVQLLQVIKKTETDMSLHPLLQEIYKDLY
In short: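 Compounds dissolved in DMSO were added to PPARg UAS-bla HEK293H cells for 17 h at 37C, and reporter expression was quantified by fluorescence intensity after 1 h with LiveBLAzer B/G FRET substrate.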

[5] = molecular target: Peroxisome proliferator-activated receptor gamma (Homo sapiens) (UniProt P37231); experiment: qHTS assay to identify small molecule antagonists of the peroxisome proliferator-activated receptor gamma (PPARg) signaling pathway (AID 743191; calls by dose curve; also: nearly all actives have a fitted effect of over 30% in size; also: potency is read from the fitted curve at half-maximal effect)
In short: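 GeneBLAzer PPARg UAS-bla HEK293H cells, 5 h post-plating, exposed to compounds 17 h at 37C. LiveBLAzer B/G FRET substrate added for 1 h at room temperature; beta-lactamase reporter read by fluorescence intensity.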

[6] = qHTS assay to identify small molecule antagonists of the peroxisome proliferator-activated receptor gamma (PPARg) signaling pathway - cell viability counter screen (AID 743194); also: nearly all actives have a fitted effect of over 55% in size
In short: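 Cytotoxicity counter screen in PPARg-bla HEK293H cells, same wells as reporter assay. Compounds plus 50 nM rosiglitazone (final) for 17 h at 37 C, then viability read by CellTiter-Glo luminescence.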

[7] = qHTS assay for small molecule agonists of the antioxidant response element (ARE) signaling pathway (AID 743202; active = well fitted activation curve with a large enough effect in the signal ratio in the repeat runs, not every such curve was filed as active; the % refers to the signal ratio; also: potency is read from the fitted curve at half-maximal effect)
In short: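 Agonist mode reporter screen: HepG2 cells with ARE-controlled beta-lactamase are incubated with test compounds for 16 h at 37 C, and beta-lactamase activity is measured as fluorescence of cleaved B/G FRET substrate.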

[8] = qHTS assay for small molecule agonists of the antioxidant response element (ARE) signaling pathway - cell viability counter screen (AID 743203; calls by dose curve; also: nearly all actives have a fitted effect of over 55% in size)
In short: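 Following 16 hrs of compound treatment at 37C, HepG2 cells with an ARE-controlled beta-lactamase gene were lysed with CellTiter-Glo. Luminescence was read after 30 min at room temperature.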

[9] = qHTS assay for small molecule activators of the heat shock response signaling pathway - cell viability counter screen (AID 743209); also: nearly all actives have a fitted effect of over 50% in size
In short: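 Readout: CellTiter-Glo luminescence, 30 min at room temperature. System: HSE-bla HeLa cells, 1500/well, plated overnight. Treatment: compounds in DMSO, 5 h at 37 C.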

[10] = qHTS assay for small molecule activators of the heat shock response signaling pathway (AID 743210; active = well fitted activation curve with a large enough effect in the signal ratio in the repeat runs, with a control signal flat, not every such curve was filed as active; the % refers to the signal ratio;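 also: HeLa cells with beta-lactamase reporter driven by heat shock elements; series mostly up to about 63 µM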)
In short: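 Quantitative high-throughput format using an engineered HeLa line in which heat shock response elements drive beta-lactamase; after 5 h with compound, cells received a B/G FRET substrate and fluorescence was read.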

[11] = qHTS assay to identify small molecule agonists of the peroxisome proliferator-activated receptor delta (PPARd) signaling pathway - cell viability counter screen (AID 743211); also: nearly all actives have a fitted effect of over 55% in size; also: potency is read from the fitted curve at half-maximal effect
In short: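 PPARd-bla HEK293H cells (UAS-beta-lactamase reporter) were treated with compounds for 17 h at 37 C. Viability was then read in the same wells by CellTiter-Glo luminescence after 30 min at room temperature.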

[12] = molecular target: Peroxisome proliferator-activated receptor delta (Homo sapiens) (UniProt Q03181); experiment: qHTS assay to identify small molecule agonists of the peroxisome proliferator-activated receptor delta (PPARd) signaling pathway (AID 743212; calls by dose curve)
Chain of Peroxisome proliferator-activated receptor delta (Homo sapiens) (Q03181 whole entry, looked up): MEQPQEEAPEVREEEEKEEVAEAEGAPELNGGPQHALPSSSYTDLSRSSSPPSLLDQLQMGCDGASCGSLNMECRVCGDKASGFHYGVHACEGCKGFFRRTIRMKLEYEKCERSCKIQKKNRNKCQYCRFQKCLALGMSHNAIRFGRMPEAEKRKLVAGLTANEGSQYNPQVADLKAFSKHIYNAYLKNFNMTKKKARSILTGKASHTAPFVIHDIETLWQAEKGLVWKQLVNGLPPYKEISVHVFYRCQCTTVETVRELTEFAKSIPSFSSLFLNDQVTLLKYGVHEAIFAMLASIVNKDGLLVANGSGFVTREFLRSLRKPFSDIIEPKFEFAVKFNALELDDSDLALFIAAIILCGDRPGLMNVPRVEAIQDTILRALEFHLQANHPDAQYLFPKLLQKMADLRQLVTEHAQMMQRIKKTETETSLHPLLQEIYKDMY
In short: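 Quantitative high-throughput agonist screen in a HEK293H beta-lactamase reporter line under UAS control. Compounds in DMSO, at 37 C. Fluorescence read after 2 h with FRET substrate at room temperature.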

[13] = molecular target: Peroxisome proliferator-activated receptor delta (Homo sapiens) (UniProt Q03181); experiment: qHTS assay to identify small molecule antagonists of the peroxisome proliferator-activated receptor delta (PPARd) signaling pathway (AID 743215; active = well fitted inhibition curve with a large enough effect in the signal ratio in the repeat runs, not every such curve was filed as active; the % refers to the signal ratio;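 also: cells stimulated with agonist L165041 at 300 nM final during compound exposure; series mostly up to about 62 µM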)
In short: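 HEK293H UAS-bla, PPARd; agonist L165041 300 nM final with cpd in DMSO; 37 C 17 h; FRET substrate, RT 2 h; fluorescence intensity.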

[14] = qHTS assay to identify small molecule agonists of the farnesoid-X-receptor (FXR) signaling pathway - cell viability counter screen (AID 743218); also: nearly all actives have a fitted effect of over 45% in size
In short: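 Parallel cytotoxicity test: compound-treated (16 h, 37 C) HEK 293T FXR-bla reporter cells were lysed with CellTiter-Glo and luminescence recorded.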

[15] = qHTS assay to identify small molecule antagonists of the farnesoid-X-receptor (FXR) signaling pathway - cell viability counter screen (AID 743221; active = well fitted cell-killing curve with a large enough effect in the repeat runs, not every such curve was filed as active; also: nearly all actives have a fitted effect of over 50% in size; also: potency is read from the fitted curve at half-maximal effect)
In short: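 FXR-UAS-bla HEK 293T cells were treated with test compounds plus chenodeoxycholic acid (50 uM final) for 16 h at 37 C. Cell viability in the same wells was then read as CellTiter-Glo luminescence after 30 min at room temperature.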

[16] = molecular target: Vitamin D3 receptor (Homo sapiens) (UniProt P11473); experiment: qHTS assay to identify small molecule agonists of the vitamin D receptor (VDR) signaling pathway (AID 743222; calls by dose curve)
Chain of Vitamin D3 receptor (Homo sapiens) (P11473 whole entry, looked up): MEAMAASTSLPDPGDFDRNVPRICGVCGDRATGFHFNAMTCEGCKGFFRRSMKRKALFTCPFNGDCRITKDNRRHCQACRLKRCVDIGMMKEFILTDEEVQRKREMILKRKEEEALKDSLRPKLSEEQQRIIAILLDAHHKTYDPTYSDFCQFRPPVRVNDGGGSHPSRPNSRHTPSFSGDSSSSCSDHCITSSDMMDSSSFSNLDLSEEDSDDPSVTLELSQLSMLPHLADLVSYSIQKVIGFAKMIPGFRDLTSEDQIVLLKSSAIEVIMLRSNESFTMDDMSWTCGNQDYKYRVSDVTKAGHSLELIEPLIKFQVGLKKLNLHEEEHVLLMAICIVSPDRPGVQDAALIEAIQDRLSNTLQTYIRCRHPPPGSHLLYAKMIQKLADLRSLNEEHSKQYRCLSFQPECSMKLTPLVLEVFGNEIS
In short: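 In VDR-bla cells, compound-induced beta-lactamase expression is quantified by FRET substrate fluorescence. Treatment lasts 16 h at 37C; substrate develops 2 h at room temperature.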

[17] = molecular target: Vitamin D3 receptor (Homo sapiens) (UniProt P11473); experiment: qHTS assay to identify small molecule antagonists of the vitamin D receptor (VDR) signaling pathway (AID 743223; active = well fitted inhibition curve with a large enough effect in the signal ratio in the repeat runs, not every such curve was filed as active; the % refers to the signal ratio)
In short: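 VDR-bla cells were plated, incubated 4 h at 37C, then given compound and 1alpha,25-dihydroxyvitamin D3 (3 nM final). After 16 h at 37C, LiveBLAzer B/G FRET substrate was added for 2 h at room temperature and fluorescence read.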

[18] = qHTS assay to identify small molecule antagonists of the peroxisome proliferator-activated receptor delta (PPARd) signaling pathway - cell viability counter screen (AID 743213); also: nearly all actives have a fitted effect of over 50% in size; also: potency is read from the fitted curve at half-maximal effect
In short: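 Cytotoxicity counter screen: CellTiter-Glo luminescence read 30 min after addition, in the same wells as the reporter assay. There, PPARd UAS-bla HEK293H cells (3000/well) were treated 17 h at 37 C with compound and 300 nM L165041.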

[19] = molecular target: Bile acid receptor (Homo sapiens) (UniProt Q96RI1); experiment: qHTS assay to identify small molecule agonists of the farnesoid-X-receptor (FXR) signaling pathway (AID 743220; active = well fitted activation curve with a large enough effect in the signal ratio in the repeat runs, not every such curve was filed as active; the % refers to the signal ratio)
Chain of Bile acid receptor (Homo sapiens) (Q96RI1 whole entry, looked up): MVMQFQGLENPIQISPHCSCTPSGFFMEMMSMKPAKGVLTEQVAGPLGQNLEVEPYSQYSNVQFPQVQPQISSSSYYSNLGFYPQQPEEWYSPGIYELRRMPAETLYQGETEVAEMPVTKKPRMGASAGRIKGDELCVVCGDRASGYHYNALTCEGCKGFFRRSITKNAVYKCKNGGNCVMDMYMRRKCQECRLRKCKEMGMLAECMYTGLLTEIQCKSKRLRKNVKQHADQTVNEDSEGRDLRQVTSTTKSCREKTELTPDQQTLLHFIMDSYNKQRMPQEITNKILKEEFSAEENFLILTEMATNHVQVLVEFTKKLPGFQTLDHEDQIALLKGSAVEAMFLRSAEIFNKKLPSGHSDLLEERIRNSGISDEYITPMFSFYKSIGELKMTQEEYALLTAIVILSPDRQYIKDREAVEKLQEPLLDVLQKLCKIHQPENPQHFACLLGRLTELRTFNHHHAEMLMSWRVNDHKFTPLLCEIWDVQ
In short: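 Beta-lactamase reporter under UAS control in GeneBLAzer FXR HEK 293T cells (5000/well) measured with LiveBLAzer FRET substrate after 2 h at room temperature. Compound exposure lasted 16 h at 37C.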

SMILES	Potency [1]	Potency [2]	Potency [3]	Potency [4]	Potency [5]	Potency [6]	Potency [7]	Potency [8]	Potency [9]	Potency [10]	Potency [11]	outcome [12]	Potency [13]	Potency [14]	Potency [15]	Potency [16]	Potency [17]	Potency [18]	Potency [19]
NC(=O)c1ccccc1N	inactive	inactive	inactive	inactive	inactive	inactive	inactive	inactive	inactive	inactive	inactive	inactive	inactive	inactive	inactive	inactive	inactive	–	–
C=C(C)C(=O)OCCC[Si](Cl)(Cl)Cl	inactive	inactive	inactive	inactive	inactive	inactive	inactive	inactive	inactive	inactive	inactive	inactive	inactive	–	inactive	–	inactive	inactive	–
COC(=O)NCCC[Si](OC)(OC)OC	inactive	inactive	inactive	inactive	–	inactive	–	inactive	inactive	–	inactive	–	–	inactive	inactive	–	inactive	–	–
COc1cc(C(=O)NS(=O)(=O)c2ccccc2C)ccc1Cc1cn(C)c2ccc(NC(=O)OC3CCCC3)cc12	inactive	26.6 µM (active)	inactive	0.169 µM (active)	–	–	29.8 µM (active)	inactive	inactive	inactive	–	–	–	–	inactive	–	inactive	inactive	–
CC(C)=C1CC[C@@H](C)CC1=O	inactive	inactive	inactive	–	inactive	inactive	inactive	inactive	inactive	inactive	inactive	inactive	inactive	inactive	inactive	inactive	inactive	inactive	–
Nc1ncnc2c1ncn2[C@@H]1O[C@H](COP(=O)(O)O)[C@@H](O)[C@H]1O	inactive	inactive	inactive	inactive	inactive	inactive	inactive	inactive	inactive	inactive	10.6 µM (active)	inactive	inactive	–	13.3 µM (active)	inactive	inactive	–	–
Cc1c(C(=O)O)cccc1[N+](=O)[O-]	inactive	inactive	inactive	–	inactive	inactive	inactive	inactive	inactive	–	inactive	inactive	–	inactive	inactive	–	inactive	–	inactive
O=C(O)CCCCCCC(=O)O	inactive	inactive	inactive	–	inactive	inactive	inactive	inactive	inactive	inactive	inactive	–	–	inactive	inactive	–	inactive	–	–
CC1CCCNC1 (centres undefined)	inactive	inactive	inactive	inactive	inactive	inactive	inactive	inactive	–	–	–	–	–	inactive	inactive	–	–	–	–
CC(COC(=O)c1ccccc1)OC(=O)c1ccccc1 (centres undefined)	inactive	inactive	inactive	inactive	–	inactive	–	inactive	inactive	inactive	inactive	–	–	–	inactive	–	inactive	inactive	–
c1ccc(Nc2cccc3ccccc23)cc1	39.1 µM (active)	49.2 µM (active) and 54.5 µM (active)	inactive	inactive	49.6 µM (active) and inactive	inactive	inactive	inactive	inactive	inactive	inactive	–	inactive	inactive	inactive	–	inactive	inactive	–
CC(C)N=C(N)/N=C(\N)Nc1ccc(Cl)cc1	inactive	inactive	inactive	inactive	–	inactive	–	inactive	inactive	inactive	–	inactive	–	–	–	inactive	–	–	inactive
CC(=O)Oc1ccc(C2(c3ccc(OC(C)=O)cc3)C(=O)Nc3ccccc32)cc1	inactive	inactive	inactive	inactive	inactive	inactive	–	inactive	inactive	inactive	inactive	inactive	inactive	inactive	inactive	–	inactive	–	–
CCOC(=O)COc1ccc(C)cc1	inactive	inactive	inactive	inactive	–	inactive	–	inactive	–	–	inactive	–	–	inactive	inactive	–	inactive	inactive	inactive
c1ccc(Sc2ccccc2)cc1	inactive	inactive	inactive	inactive	inactive	inactive	inactive	inactive	–	–	–	–	–	inactive	inactive	–	inactive	–	–
CCCCCCCOC(=O)c1ccc(O)cc1	inactive	inactive	inactive	inactive	43.6 µM (active)	inactive	inactive	inactive	–	–	–	–	–	inactive	inactive	–	–	inactive and 34.7 µM (active)	inactive
